# In ChEMBL document CHEMBL4513216, “Probing the Open Global Health Chemical Diversity Library for Multistage-Active Starting Points for Next-Generation Antimalarials” (ACS Infect Dis, 2020):
# The campaign covered roughly 69,000 compounds. About 8,600 (12%) showed an effect of 50% or more. The list comes from a sample in which strong results are over-represented; it also holds similar structures and randomly drawn compounds.
# Tested on: Plasmodium berghei
# Experiment: Screen against P. berghei liver stage (PbLuc), transformed with Luciferase, at 10uM
# Type: functional, HepG2
# Conditions: tested at 10 uM
row,SMILES,INHIBITION [%]
1,CC(NC(=O)NCCn1ccnc1)c1ccc2c(c1)OCCCO2 (stereo not drawn),-9.37
2,O=S(=O)(NCC1(c2cccs2)CCCC1)c1cccnc1,-43.5
3,Cc1cc(C(=O)N2CC[C@@H](O)[C@@H]2Cc2ccccc2)no1,2.58
4,OC(CN1CCC(CNCc2ccccn2)CC1)c1ccccc1 (stereo not drawn),-36.1
5,Cc1nc(O)cc([C@@H]2CN(S(=O)(=O)N(C)C)C[C@H]2c2ccccc2F)n1,-6.15
6,O=C1CO[C@@H]2CN(Cc3cccs3)C[C@H]2N1Cc1ccncc1,14.2
7,Cc1csc(C2CCCN(C(=O)Cn3ccccc3=O)C2)n1 (stereo not drawn),-17.6
8,CC(C)n1ccnc1C1CCCN(c2ccccn2)C1 (stereo not drawn),24.6
9,CN(C)CCOc1cccc(CN2CCCC3(C2)CN(C)C(=O)O3)c1 (stereo not drawn),20.9
10,Cc1nccn1CCN(C)C(=O)C1CCN(C(=O)C2CCCC2)CC1,48.9
11,CO[C@H]1CN(C(=O)c2ccc(-c3ccccc3)[nH]2)CC[C@H]1N,-22.4
12,CCCN(CC)C(=O)c1ncn2c1CN(C)S(=O)(=O)c1ccccc1-2,-49.7
13,O=c1c(=CS(=O)(=O)Nc2ccc(Br)cc2)[nH]c(=O)n2cccc12,67.3
14,COCc1n[nH]c2c1CN(Cc1cccs1)C2,64.5
15,Cn1cc(S(=O)(=O)Nc2c(F)cccc2N2CCCC2)cn1,-11.9
16,CCOc1ccnc(N2CCN(C(=O)c3ccncc3)CC2)n1,34.7
17,CCN(C)C[C@@H]1CN(S(=O)(=O)c2cccc(Cl)c2)C[C@@H]1CO,57.6
18,Cc1nc(CN2CCCC(N(C)Cc3nccn3C)C2)no1 (stereo not drawn),13.3
19,CC(C)(C)c1nc(CN2CCc3onc(-c4cccc(F)c4)c3C2)no1,67.7
20,Cc1c[nH]c(CN2CCOC(c3ccc(Cl)cc3)C2)c(C)c1=O (stereo not drawn),79.3
21,Cn1ncc2c(=O)[nH]c(CN3CCCC3CC(C)(C)C)nc21 (stereo not drawn),19.6
22,Cc1ccnc(C2CCN(C(=O)c3cnn(C)c3)C2)n1 (stereo not drawn),48.4
23,COCCN1C(=O)CO[C@H]2CN(Cc3ccccc3OC)C[C@H]21,-17.2
24,Cc1nc(N2CCCC(OCc3ccccn3)C2)c2c(C)noc2n1 (stereo not drawn),-4.21
25,CCC(CC)N1CCC(c2[nH]ncc2S(C)(=O)=O)C1 (stereo not drawn),-3.94
26,Cc1csc(N2CCCN(C(=O)c3cccs3)CC2)n1,29.2
27,COc1ccc(C(=O)N2CCCCC2c2nccs2)c(OC)c1 (stereo not drawn),7.12

row,SMILES,INHIBITION [%]
1,CC(C)CS(=O)(=O)N1CCC2(CN(c3ccsc3)C(=O)CN2C)C1 (stereo not drawn),23.6
2,CCOCC(=O)NC(C)c1cc(C)ccc1C (stereo not drawn),30.5
3,CCn1ccnc1CN1CCC(N(Cc2ncc(C)o2)C(C)=O)C1 (stereo not drawn),48.2
4,CN1C(=O)CC(c2cnn(C)c2)C12CCN(C(=O)c1cscn1)CC2 (stereo not drawn),61.4
5,O=C(c1cnoc1)N1CCC[C@]2(C[C@H](Oc3ncccc3F)CO2)C1,-28.2
6,C[C@H]1CN(C(=O)c2ccc[nH]2)C[C@@]12CCN(c1ccsc1)C2=O,18.3
7,CC1CN(CC(=O)N2CCCC2)CCN1c1ccc2nncn2n1 (stereo not drawn),7.67
8,CCOC(=O)Cn1c(=O)[nH]c2cn(-c3ccccc3)c(=O)n21,7.3
9,COCCC(=O)N1CCC2(CN(Cc3ccc(OC)c(F)c3)C2)C1,-44.8
10,Cc1cncc(NC(=O)c2ccc(CN3CCC(CO)CC3)cc2)c1,-12.4
11,CC(NC(=O)NCc1cc(Br)cs1)c1ccccn1 (stereo not drawn),82.6
12,COc1ccccc1CN(Cc1cccc(C)c1)C(=O)[C@@H](N)CC(=O)O,11.8
13,COC(=O)c1ccc(OC)c(CN2CCN(CC(C)C)C(=O)C2C)c1 (stereo not drawn),-14.1
14,CNc1ccc(CC2CCCN(Cc3c[nH]cn3)C2)nn1 (stereo not drawn),36.9
15,Cc1cc(C(=O)NC(C)Cc2cccc(Cl)c2)n(C)n1 (stereo not drawn),18.6
16,CN(C)c1cccc(C(=O)N2C[C@@H]3CC[C@H]2CN(C(=O)C2CCC2)C3)c1,50.3
17,Cc1ccc(S(=O)(=O)N2CCN(CCCn3ccnc3)CC2)cc1,81
18,CCc1nc(C2CCCN(C(=O)c3ccc(O)nc3)C2)no1 (stereo not drawn),43.2
19,COCCC(=O)N1CCc2c(CNc3ncccn3)cncc2C1,53.4
20,COc1ccc(CNC2CCN(CCc3ccncc3)CC2)cc1O,-4.86
21,Cc1ccc(F)cc1-n1c(CN(C)S(C)(=O)=O)n[nH]c1=O,49.4
22,CCCN1CCC(c2nc3ccc(C)cn3n2)CC1,29.4
23,CN1CCN(Cc2ccc(-c3ccc(-c4ccn[nH]4)cc3)nc2)CC1,54.9
24,NC(=O)c1ccc(CN2CCCC(N3CCCCCC3)C2)cc1 (stereo not drawn),22
25,CCC(C)Oc1ccccc1Cn1cc2[nH]cccc-2c1=O (stereo not drawn),41.5
26,Cc1cc(S(C)(=O)=O)c(C)c(S(=O)(=O)NC2CCCC2)c1,-1.28
